Reference: PubChem BioAssay
Calls of active or inactive are those of the source. Unless noted, how the calls were made is not given here.

Experiments:
[1] = test system: Wnt5a (protein binding on small-molecule microarray); assay: small molecules binding Wnt5a protein – biophysical, small-molecule microarray, 635/667 nm fluorescence, primary screen (AID 1142); conditions: 635 nm fluorescence, higher = more signal;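 further: fluorescence read at 667 nm with signal to noise per printed feature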
[2] = ATP-based viability of Huh7 replicon cells – cell-based, CellTiter-Glo luminescence, basal, 48 h, cytotoxicity control for HCV replication inhibitor project, primary screen (AID 1143); conditions: higher = more signal, called active from +8 up or from −8 down;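 further: Huh7 hepatoma cells carrying a hepatitis C replication reporter with no stimulus; test concentration not given here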
[3] = Pseudomonas biofilm growth suppression – PAO1 strain, BacTiter-Glo luminescence, LB-PBS, primary screen (AID 1144); conditions: P. aeruginosa PAO1 biofilm, 12 h, higher = more signal
[4] = basal CRE-LacZ reporter activity in PC12 – cell-based, unstimulated, primary screen (AID 1145); conditions: no forskolin, luminescence, 4.5 h, higher = more signal, called active from +8 up or from −8 down
[5] = forskolin-driven CRE-LacZ activity in PC12 – cell-based, CRE-LacZ reporter, forskolin-stimulated, primary screen (AID 1146); conditions: luminescence, 4.5 h, higher = more signal, called active from +8 up or from −8 down;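 further: PC12 cells with 6xCRE LacZ reporter stimulated by forskolin 10 µM; beta-galactosidase reporter signal reflecting CREB driven transcription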
[6] = molecular target: Streptavidin (Streptomyces avidinii) (UniProt P22629); assay: compounds binding control protein streptavidin – biophysical, small-molecule microarray, 635/667 nm fluorescence, artefact control for SMM compound annotation, primary screen (AID 1147); conditions: higher = more signal;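 further: signal reflects streptavidin binding to arrayed compounds as a control protein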
Streptavidin (Streptomyces avidinii), sequence (P22629 whole entry, looked up): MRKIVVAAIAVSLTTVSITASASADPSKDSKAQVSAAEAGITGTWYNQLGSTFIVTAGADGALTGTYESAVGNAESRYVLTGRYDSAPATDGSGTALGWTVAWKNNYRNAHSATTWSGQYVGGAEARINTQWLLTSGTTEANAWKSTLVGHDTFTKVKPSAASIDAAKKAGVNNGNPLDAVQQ

[7] = probe aInhba binding on compound microarray – biochemical, small-molecule microarray, 635/667 nm fluorescence, primary screen (AID 1148); conditions: higher = more signal;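 further: score merges 667nm spot fluorescence with signal-to-noise for antibody binding to printed compounds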
[8] = molecular target: Torsin-1A (Homo sapiens) (UniProt O14656); assay: TOR1A wild-type binding on microarray – cell lysate, small-molecule microarray, lysate, 635/667 nm, primary screen (AID 1149); conditions: COS7 hTOR1A-WT lysate, 635 nm fluorescence, higher = more signal
Torsin-1A (Homo sapiens), sequence (O14656 whole entry, looked up): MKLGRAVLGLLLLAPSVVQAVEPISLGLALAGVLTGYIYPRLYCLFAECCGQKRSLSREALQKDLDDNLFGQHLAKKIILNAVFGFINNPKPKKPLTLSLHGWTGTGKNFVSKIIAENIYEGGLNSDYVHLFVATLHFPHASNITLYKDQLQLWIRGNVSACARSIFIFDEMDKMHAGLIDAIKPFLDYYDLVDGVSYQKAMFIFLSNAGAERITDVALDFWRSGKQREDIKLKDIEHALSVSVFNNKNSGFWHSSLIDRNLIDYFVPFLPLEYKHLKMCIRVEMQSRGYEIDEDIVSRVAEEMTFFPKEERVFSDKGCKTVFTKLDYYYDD

[9] = molecular target: Torsin-1A (Homo sapiens) (UniProt O14656); assay: torsin A mutant lysate binding on microarrays – cell lysate, small-molecule microarray, COS7 lysate, 635/667 nm fluorescence, primary screen (AID 1150); conditions: COS7 hTOR1A mutant lysate, 635 nm fluorescence, higher = more signal;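 further: score pools 667 nm emission and signal to noise measuring lysate protein binding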
[10] = test system: Sonic hedgehog protein (Shh); assay: Sonic hedgehog microarray binding compounds – biochemical, small-molecule microarray, 635/667 nm fluorescence, primary screen (AID 1151); conditions: 635 nm fluorescence, higher = more signal;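 further: Shh protein binding to compounds spotted on small-molecule microarray slides; score combines spot fluorescence intensity with signal-to-noise across triplicate slides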
[11] = optical density shifts of acrAB sulA E. coli – strain DRC41, OD650, 48 h, E. coli filamentation inducer project, primary screen (AID 1152); conditions: higher = more signal, called active from +8 up or from −8 down;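 further: E. coli MC1000 strain DRC41 lacking acrAB efflux pump and sulA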
[12] = probe aLefty1 binding on compound microarray – biochemical, small-molecule microarray, 635/667 nm fluorescence, primary screen (AID 1153); conditions: higher = more signal;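 further: score merges spot fluorescence with signal-to-noise ratio from the scanned slide images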
[13] = plasmodial surface anion channel blockers, osmotic lysis – cell-based, P. falciparum Indochina, OD700, 1 h, primary screen (AID 1154); conditions: P. falciparum Indochina infected RBC osmotic lysis, higher = more signal, called active from +8 up or from −8 down
[14] = plasmodial surface anion channel blockers, osmotic lysis – cell-based, P. falciparum Indochina, OD700, 2 h, primary screen (AID 1155);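 further: lysis reports solute entry through the parasite surface anion channel PSAC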; conditions: P. falciparum Indochina infected erythrocytes, higher = more signal, called active from +8 up or from −8 down
[15] = changes in parasitized red cell lysis, either direction – P. falciparum Indochina, OD700, 3 h, PSAC antagonist project, primary screen (AID 1156); conditions: P. falciparum-infected erythrocytes, osmotic lysis, higher = more signal, called active from +8 up or from −8 down
[16] = plasmodial surface anion channel blockers, osmotic lysis – cell-based, P. falciparum Indochina, OD700, 18 h, primary screen (AID 1157); conditions: P. falciparum Indochina infected erythrocytes, osmotic lysis OD700, 18 h; higher = more signal, called active from +8 up or from −8 down
[17] = S6 kinase pathway phospho-S6 level changes – cell-based, A549, cytoblot, luminescence, serum-stimulated, primary screen (AID 1158); conditions: 5 h, higher = more signal;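 further: serum-stimulated A549 lung adenocarcinoma cells; signal is phosphorylated S6 detected by cytoblot immunostaining with HRP secondary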
[18] = molecular target: NADPH oxidase 2 (Homo sapiens) (UniProt P04839); assay: compounds shifting NOX2 Amplex Red fluorescence – cell-based, HEK293-NOX2, PMA-stimulated, NOX inhibitor project, primary screen (AID 1159); conditions: 45 min, higher = more signal, called active from +8 up or from −8 down; further: test concentration not given here
NADPH oxidase 2 (Homo sapiens), sequence (P04839 whole entry, looked up): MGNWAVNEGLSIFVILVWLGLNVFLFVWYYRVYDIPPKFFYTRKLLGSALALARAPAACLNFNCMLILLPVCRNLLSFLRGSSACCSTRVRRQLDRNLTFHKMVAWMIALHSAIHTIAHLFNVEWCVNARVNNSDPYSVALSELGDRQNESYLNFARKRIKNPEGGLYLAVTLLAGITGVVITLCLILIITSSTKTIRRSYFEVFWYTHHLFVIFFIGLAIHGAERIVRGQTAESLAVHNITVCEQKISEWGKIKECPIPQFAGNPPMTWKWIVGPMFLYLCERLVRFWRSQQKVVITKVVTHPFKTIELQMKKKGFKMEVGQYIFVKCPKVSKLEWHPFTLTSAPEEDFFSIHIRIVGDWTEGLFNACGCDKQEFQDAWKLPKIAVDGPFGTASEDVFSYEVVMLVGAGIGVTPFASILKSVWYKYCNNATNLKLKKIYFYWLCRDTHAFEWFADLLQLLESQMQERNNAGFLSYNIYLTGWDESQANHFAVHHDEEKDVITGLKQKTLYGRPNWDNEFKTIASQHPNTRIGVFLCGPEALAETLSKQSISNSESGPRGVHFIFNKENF

[19] = molecular target: NADPH oxidase 4 (Homo sapiens) (UniProt Q9NPH5); assay: compounds shifting NOX4 Amplex Red fluorescence – cell-based, HEK293-NOX4, tetracycline-induced, NOX inhibitor project, primary screen (AID 1160); conditions: HEK293-NOX4, Amplex Red H2O2 fluorescence, 45 min; higher = more signal, called active from +8 up or from −8 down
NADPH oxidase 4 (Homo sapiens), sequence (Q9NPH5 whole entry, looked up): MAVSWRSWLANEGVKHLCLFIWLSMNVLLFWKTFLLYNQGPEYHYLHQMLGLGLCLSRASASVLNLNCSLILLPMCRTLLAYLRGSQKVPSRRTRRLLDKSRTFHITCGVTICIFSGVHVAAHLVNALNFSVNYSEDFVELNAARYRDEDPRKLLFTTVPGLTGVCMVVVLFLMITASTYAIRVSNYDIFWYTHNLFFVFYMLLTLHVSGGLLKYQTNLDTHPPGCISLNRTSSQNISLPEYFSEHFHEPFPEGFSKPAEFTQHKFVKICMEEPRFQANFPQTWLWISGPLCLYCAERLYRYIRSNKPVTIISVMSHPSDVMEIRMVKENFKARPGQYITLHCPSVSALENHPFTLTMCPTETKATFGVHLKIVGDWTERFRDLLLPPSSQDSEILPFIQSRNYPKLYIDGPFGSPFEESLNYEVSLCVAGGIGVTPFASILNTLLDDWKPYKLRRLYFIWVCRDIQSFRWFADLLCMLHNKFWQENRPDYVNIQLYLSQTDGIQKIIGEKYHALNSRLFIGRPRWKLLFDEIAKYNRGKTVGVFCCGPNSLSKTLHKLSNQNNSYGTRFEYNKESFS

[20] = molecular target: NADPH oxidase 5 (Homo sapiens) (UniProt Q96PH1); assay: compounds shifting NOX5 Amplex Red fluorescence – cell-based, HEK293-NOX5, NOX inhibitor project, primary screen (AID 1161); conditions: HEK293-NOX5, ionomycin, 45 min, higher = more signal
NADPH oxidase 5 (Homo sapiens), sequence (Q96PH1 whole entry, looked up): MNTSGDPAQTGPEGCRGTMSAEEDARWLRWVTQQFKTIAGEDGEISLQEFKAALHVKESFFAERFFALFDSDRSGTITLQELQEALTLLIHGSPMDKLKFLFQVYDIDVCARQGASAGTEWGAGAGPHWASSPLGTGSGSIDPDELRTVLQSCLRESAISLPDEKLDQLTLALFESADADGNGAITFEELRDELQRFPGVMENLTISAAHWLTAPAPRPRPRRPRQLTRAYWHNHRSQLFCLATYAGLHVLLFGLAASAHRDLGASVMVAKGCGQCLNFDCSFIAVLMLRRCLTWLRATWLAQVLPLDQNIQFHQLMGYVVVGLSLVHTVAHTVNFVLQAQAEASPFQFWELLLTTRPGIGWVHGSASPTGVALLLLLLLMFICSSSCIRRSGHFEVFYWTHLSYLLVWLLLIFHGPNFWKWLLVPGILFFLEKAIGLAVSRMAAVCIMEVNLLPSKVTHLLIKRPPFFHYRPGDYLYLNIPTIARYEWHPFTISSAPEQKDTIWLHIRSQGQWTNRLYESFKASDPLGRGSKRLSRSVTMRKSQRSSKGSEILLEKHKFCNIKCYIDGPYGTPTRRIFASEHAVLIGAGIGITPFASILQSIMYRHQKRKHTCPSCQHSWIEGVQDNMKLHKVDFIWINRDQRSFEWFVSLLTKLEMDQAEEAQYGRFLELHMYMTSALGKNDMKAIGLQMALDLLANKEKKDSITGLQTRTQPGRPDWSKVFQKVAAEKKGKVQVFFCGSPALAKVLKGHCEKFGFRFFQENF

SMILES	composite z-score [1]	z-score [2]	z-score [3]	z-score [4]	z-score [5]	composite z-score [6]	composite z-score [7]	composite z-score [8]	composite z-score [9]	composite z-score [10]	z-score [11]	composite z-score [12]	z-score [13]	z-score [14]	z-score [15]	z-score [16]	z-score [17]	z-score [18]	z-score [19]	z-score [20]
CC(C)(C)OC(=O)CC[C@]1(C(=O)NCC(O)CO)N=C(c2ccc(OCCCO)cc2)O[C@H]1c1ccccc1 (stereo not given in full)	0.167	-4.48 (inactive)	-1.56 (inactive)	-0.356 (inactive)	-0.729 (inactive)	0.291	0.0391	0.709	1.6	-1.56	1.79 (inactive)	0.125	19.9 (active)	1.43 (inactive)	2.61 (inactive)	-1.32 (inactive)	2.01	0.246 (inactive)	0.678 (inactive)	0.199
COC(=O)CCCCCCC(=O)Nc1ccc(NC(=O)CCCC[P+](c2ccccc2)(c2ccccc2)c2ccccc2)cc1	0.38	-0.238 (inactive)	-0.873 (inactive)	0.575 (inactive)	-1.85 (inactive)	0.352	-0.0645	0.463	0.28	1.89	-12.4 (active)	-0.0601	25.6 (active)	9.83 (active)	1.95 (inactive)	1.43 (inactive)	0.274	-0.765 (inactive)	0.429 (inactive)	0.0901
N#Cc1ccc(NN2C(C(O)c3ccc(F)cc3)C=CC3C(=O)N(c4ccccc4)C(=O)C32)cc1 (stereo not given)	0.0035	0.632 (inactive)	-0.377 (inactive)	0.629 (inactive)	0.521 (inactive)	0.945	-0.0791	0.0271	-0.0504	-0.304	-0.922 (inactive)	1.03	8.09 (active)	1.4 (inactive)	1.36 (inactive)	1.29 (inactive)	-0.491	-1.33 (inactive)	-4.55 (inactive)	-2.9
CCCCCCc1nc(C2CC2)cc2c1[Si](C(C)C)(C(C)C)O[C@H]2c1ccccc1	-0.0368	0.086 (inactive)	-0.0699 (inactive)	0.134 (inactive)	0.128 (inactive)	0.147	0.0319	0.338	0.378	1.59	-1.27 (inactive)	-0.23	0.0479 (inactive)	-0.0357 (inactive)	0.453 (inactive)	-0.11 (inactive)	-0.653	-3.31 (inactive)	-0.00134 (inactive)	-1.77
CCOC(=O)C1=CC[C@@H](c2ccccc2C(F)(F)F)N(S(=O)(=O)c2ccc(C)cc2)[C@H]1c1ccc(C#N)cc1	0.125	-1.96 (inactive)	-0.29 (inactive)	-0.676 (inactive)	0.465 (inactive)	1.11	0.367	0.502	0.512	0.494	-0.53 (inactive)	0.165	0.873 (inactive)	1.65 (inactive)	0.341 (inactive)	0.876 (inactive)	-0.669	0.823 (inactive)	0.699 (inactive)	0.102
COC(=O)Cn1c(C(=O)N(C)C)cc2c1C[C@H]1CN(C(=O)c3ccccc3)[C@@](Cc3ccc(F)cc3)(C(=O)OC)[C@@H]21	0.398	-0.725 (inactive)	-0.625 (inactive)	0.207 (inactive)	-0.106 (inactive)	0.124	0.382	0.245	-0.068	-0.238	-1.25 (inactive)	0.523	0.628 (inactive)	0.238 (inactive)	0.13 (inactive)	0.52 (inactive)	-0.38	0.174 (inactive)	-0.765 (inactive)	-1.26
COc1ccc(CCNC(=O)[C@@]2(Sc3ccc(C)cc3)CC(=O)N(C3Cc4ccccc4C3)[C@@H]2c2ccc(CO)cc2)cc1	1.56	-5.12 (inactive)	-0.926 (inactive)	-0.698 (inactive)	-0.0678 (inactive)	1.03	0.507	0.285	0.811	2.07	-0.336 (inactive)	0.366	4.53 (inactive)	-0.205 (inactive)	-0.0174 (inactive)	-0.874 (inactive)	1.66	-2.19 (inactive)	-1.05 (inactive)	-4.9
C=C(CCCC)/C(=C/C[C@@H](OC(=O)c1ccncc1)c1ccccc1OCCO)c1cnc2ccccc2c1	0.944	-2.5 (inactive)	0.207 (inactive)	10.3 (active)	0.689 (inactive)	1.16	0.11	0.49	-0.239	2.17	-0.209 (inactive)	0.541	20.2 (active)	4.55 (inactive)	1.58 (inactive)	1.12 (inactive)	0.759	-0.852 (inactive)	0.474 (inactive)	-0.524
COCCCNC(=O)[C@]1(CCS(=O)(=O)c2ccccc2)N=C(c2ccc(OCCCO)cc2)O[C@@H]1c1ccccc1N=[N+]=[N-]	1.02	-2.78 (inactive)	2.09 (inactive)	0.297 (inactive)	-1.27 (inactive)	1.31	-0.0907	0.602	0.441	-0.498	0.308 (inactive)	-0.0087	29.8 (active)	28.1 (active)	1.67 (inactive)	2.02 (inactive)	0.737	0.867 (inactive)	0.235 (inactive)	-0.901
Cc1ccc(S[C@]2(C(=O)O)CC(=O)N(C3Cc4ccccc4C3)[C@@H]2c2ccc(CO)cc2)cc1	-0.127	0.121 (inactive)	0.0572 (inactive)	0.001 (inactive)	0.629 (inactive)	-0.395	0.0018	0.794	0.431	-0.3	-0.0458 (inactive)	0.212	3.54 (inactive)	-0.273 (inactive)	0.385 (inactive)	-0.333 (inactive)	-0.401	-0.0451 (inactive)	-0.498 (inactive)	1.58
CC(C)(C)N1CC=CC23O[C@@H]4C=CCOC(=O)[C@@H]4[C@H]2C(=O)N(CCCCCCO)[C@@H]3C1=O (stereo not given in full)	-0.373	0.0926 (inactive)	2.06 (inactive)	0.475 (inactive)	0.437 (inactive)	-0.772	-0.209	-0.191	0.769	-1.13	-0.348 (inactive)	-0.108	1.69 (inactive)	0.127 (inactive)	0.935 (inactive)	0.381 (inactive)	-0.613	0.959 (inactive)	-0.503 (inactive)	1.47
C=CCC(OC(C)=O)[C@@H]1[C@@H](N(Cc2cccc3ccccc23)C(=O)Cc2ccc(F)cc2)c2cc(OCCCO)ccc2N1C(=O)c1ccc2ccccc2n1 (stereo not given in full)	0.243	0.0889 (inactive)	0.0963 (inactive)	0.367 (inactive)	0.101 (inactive)	-0.0219	0.0614	-0.149	-0.101	-0.0199	0.518 (inactive)	0.0477	1.05 (inactive)	0.167 (inactive)	-0.315 (inactive)	0.0897 (inactive)	0.103	-0.126 (inactive)	0.619 (inactive)	1.94
COCCOC(=O)N1C(=O)[C@@]2(c3cc(C#CC4=CCCCC4)ccc31)[C@H](c1ccc(OCCO)cc1)N1[C@H](c3ccccc3)[C@H](c3ccccc3)OC(=O)[C@H]1[C@@H]2C(=O)N1CCN(c2ncccn2)CC1	0.323	-1.24 (inactive)	1.04 (inactive)	0.212 (inactive)	-0.674 (inactive)	0.0363	0.0649	0.767	0.501	0.772	0.887 (inactive)	0.121	3.35 (inactive)	1.73 (inactive)	-0.146 (inactive)	0.799 (inactive)	0.829	0.825 (inactive)	-0.623 (inactive)	1.03
COc1ccc(NC(=O)O[C@H]2[C@H](OC(=O)Nc3ccccc3)[C@H](OC(=O)Nc3ccccc3)[C@@H](OC)O[C@@H]2CO)cc1	1.14	-4.38 (inactive)	0.643 (inactive)	0.204 (inactive)	-1.05 (inactive)	0.0994	0.398	0.97	1.1	1.44	-1.37 (inactive)	0.457	8.18 (active)	1.26 (inactive)	-0.329 (inactive)	0.889 (inactive)	0.0488	0.824 (inactive)	-0.11 (inactive)	-0.922
O=C1O[C@H](c2ccccc2)[C@H](c2ccccc2)N2[C@H]1[C@@H](C(=O)Nc1nc3ccccc3s1)[C@]1(C(=O)Nc3ccc(C#CC4(O)CCCCCC4)cc31)[C@H]2c1ccccc1OCCO	0.731	-4.43 (inactive)	0.0608 (inactive)	0.346 (inactive)	0.0053 (inactive)	0.612	0.27	0.602	0.597	1.32	-0.569 (inactive)	0.966	2.83 (inactive)	3.35 (inactive)	0.602 (inactive)	1.56 (inactive)	0.164	1.29 (inactive)	0.578 (inactive)	1.5
Cc1cc(C)c(C(O)C2C=CC3C(=O)N(c4ccccc4)C(=O)C3N2Nc2ccc(C(C)C)cc2)c(C)c1 (stereo not given)	0.704	0.366 (inactive)	-0.342 (inactive)	0.629 (inactive)	1.07 (inactive)	1.71	0.375	0.385	0.333	-0.297	-1.53 (inactive)	0.51	1.02 (inactive)	1.14 (inactive)	0.858 (inactive)	1.05 (inactive)	-0.484	-1.82 (inactive)	-3.87 (inactive)	-7.33
Cc1ccc(S[C@]2(C(=O)NCC(F)(F)F)CC(=O)N(C3CCCCC3)[C@@H]2c2ccc(CO)cc2I)cc1	-0.0208	-1.76 (inactive)	1.13 (inactive)	0.622 (inactive)	0.343 (inactive)	0.864	0.0074	-0.357	1.19	0.834	0.439 (inactive)	-0.0879	4.35 (inactive)	1.29 (inactive)	-0.178 (inactive)	0.524 (inactive)	-0.283	1.04 (inactive)	0.661 (inactive)	2.07
